Results from the supplement of paper PMC8975748.
Structures can show the parent of a compound that is named as a salt.

test system: Saccharomyces cerevisiae BY4741 SeMeCo community; test: z-score of subpopulation abundance vs DMSO median, subpopulation auxotrophic for U; higher = larger share of this subpopulation than in DMSO controls; conditions: 10 µM; 24 h; SM minimal medium; subpopulation (auxotrophy): U
Description: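 Fluorescent four-plasmid SeMeCo (self-establishing metabolically cooperating S. cerevisiae BY4741 community; plasmids pH-mRuby2, pL-mWasabi, pU-eCFP, pM-TagRFP657) was grown 24 h in minimal SM medium with each Selleck FDA-approved drug at 10 µM in 384-well plates. Cells were fixed and imaged by high-content confocal microscopy. For each auxotrophic subpopulation (and the prototroph), a z-score gives the deviation from the DMSO vehicle-control population median.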

Point of comparison: `COC(=O)C1=CCCN(C)C1` [Arecoline HBr], “z-score of subpopulation abundance” value -0.09. Against it:
- CCOC(=O)Nc1ccc(NCc2ccc(F)cc2)cc1N [Retigabine 2HCl] — lower, -0.66
- CCCN1C[C@H](CSC)C[C@@H]2c3cccc4[nH]cc(c34)C[C@H]21 [Pergolide Mesylate] — lower, -0.62
- CN(C)C(=O)Oc1ccc[n+](C)c1 [Pyridostigmine Bromide] — higher, 0.29
- CN[C@@H]1[C@@H](O)[C@@H](O[C@@H]2[C@@H](O)[C@H](O[C@H]3O[C@H]([C@@H](C)O)[C@@H](O)[C@H](O)[C@H]3N)[C@@H](N)C[C@H]2N)OC[C@]1(C)O [Geneticin (G418 Sulfate)] — lower, -0.18
- CC[N+](C)(CC)CCOC(=O)C(O)(c1ccccc1)c1ccccc1 [Methylbenactyzine Bromide] — the same, -0.09
- CN(C)[C@@H]1C(=O)C(C(N)=O)=C(O)[C@@]2(O)C(=O)C3=C(O)c4c(O)cccc4[C@@](C)(O)[C@H]3[C@H](O)[C@@H]12 [Oxytetracycline (Terramycin)] — higher, 0.03
- CC1(C)SC2C(N)C(=O)N2C1C(=O)O (centres undefined) [6-Aminopenicillanic acid] — higher, 0.1
- C[C@H]1O[C@H](O[C@H]2[C@H](O)[C@@H](O)[C@@H](O)[C@H](O)[C@@H]2O)[C@@H](N)C[C@@H]1NC(=N)C(=O)O [Kasugamycin hydrochloride] — lower, -0.23
- COc1ccc(C(CN(C)C)C2(O)CCCCC2)cc1 (centres undefined) [Venlafaxine] — higher, 0.93
- CC[C@@H](C(N)=O)N1CCCC1=O [Levetiracetam] — higher, 0
- C[C@@H]1O[C@@H](O[C@H]2C[C@@H](O)[C@]3(CO)[C@H]4[C@H](O)C[C@]5(C)[C@@H](C6=CC(=O)OC6)CC[C@]5(O)[C@@H]4CC[C@]3(O)C2)[C@H](O)[C@H](O)[C@H]1O [Ouabain] — higher, 0.18
- Cc1cc(C(C#N)c2ccc(Cl)cc2)c(Cl)cc1NC(=O)c1cc(I)cc(I)c1O (centres undefined) [Closantel] — lower, -0.26
- NCCc1c[nH]c2ccc(O)cc12 [Serotonin HCl] — higher, 0.33
- CC[C@H]1CN2CC[C@]3(C(=O)Nc4ccccc43)[C@@H]2C[C@@H]1/C(=C\OC)C(=O)OC [Rhynchophylline] — higher, 0.63
- CCN1CC2(OC(=O)c3ccccc3NC(C)=O)CCC(OC)C34C1C(CC23)C1(O)CC(OC)C2CC4C1(O)C2OC (centres undefined) [Lappaconitine] — lower, -0.25
- CC[C@H]1[C@@H]2C[C@H]3[C@@H]4N(C)c5ccccc5[C@]45C[C@@H]([C@@H]2[C@H]5O)N3[C@@H]1O [Ajmaline] — higher, 0.29
- C=CC[C@]1(O)CC[C@H]2[C@@H]3CCC4=CC(=O)CCC4=C3C=C[C@@]21C [Altrenogest] — lower, -1.52
- CCCCCCCCCCCCCCCC[n+]1ccccc1 [Cetylpyridinium Chloride] — higher, 1.27
- CCN(C)C(=O)Oc1cccc([C@H](C)N(C)C)c1 [Rivastigmine] — higher, -0.07
- COc1ccc2c3c([nH]c2c1)C(C)=NCC3 [Harmaline] — lower, -8.11
- CN1[C@@H]2CC[C@H]1C[C@@H](OC(=O)C(CO)c1ccccc1)C2 (some centres undefined) [Atropine sulfate monohydrate] — higher, 0.96
- CN(C)[C@@H]1C(=O)C(C(N)=O)=C(O)[C@@]2(O)C(=O)C3=C(O)c4c(O)ccc(Cl)c4[C@@](C)(O)[C@H]3C[C@@H]12 [Chlortetracycline HCl] — higher, 0.25
- Oc1cccc2cccnc12 [8-Hydroxyquinoline] — lower, -0.25
- O=c1[nH]c2ccccc2n1CCCN1CCC(n2c(=O)[nH]c3cc(Cl)ccc32)CC1 [Domperidone] — higher, 0.4
- CN1[C@@H]2C[C@@H](OC(=O)[C@H](CO)c3ccccc3)C[C@H]1[C@@H]1O[C@@H]12 [Scopolamine HBr] — higher, 0.09
- Oc1cc(Cl)ccc1Oc1ccc(Cl)cc1Cl [Triclosan] — the same, -0.09
- C=C(C)[C@H]1Cc2c(ccc3c2O[C@@H]2COc4cc(OC)c(OC)cc4[C@@H]2C3=O)O1 [Rotenone (Barbasco)] — higher, -0.02
- C[N+]1(C)[C@@H]2C[C@@H](OC(=O)[C@H](CO)c3ccccc3)C[C@H]1[C@@H]1O[C@@H]12 [Methscopolamine] — higher, 0.61
- COc1ccc2[nH]cc(CCN)c2c1 [5-Methoxytryptamine] — higher, 1.12
- Cn1cc(C2=C(c3cn(C4CCN(Cc5ccccn5)CC4)c4ccccc34)C(=O)NC2=O)c2ccccc21 — higher, 1.48
- N[C@@H]1C[C@H]1c1ccccc1 [Tranylcypromine (2-PCPA) HCl] — higher, -0.01
- Nc1ccncc1 [4-Aminopyridine] — lower, -0.8
- COc1ccc(C(CN(C)C)C2(O)CCCCC2)cc1 (centres undefined) [Venlafaxine HCl] — lower, -0.58
